Rows were chosen to be rich in hits. Some 6% of all compounds tested hit in one or more screens of this group.
D1 antag: antagonists of human D1 dopamine receptor; hit rate 3.2% among 360,000; activity change, negative = inhibition, % at 10 µM; HEK293 TREx D1 cells, calcium flux, dopamine EC80; active compounds read low; P21728; in the data active = activity change below about -30%; note: % is set by controls: 0 for no effect and ±100 for the full control effect
Target sequence (P21728 whole entry, looked up): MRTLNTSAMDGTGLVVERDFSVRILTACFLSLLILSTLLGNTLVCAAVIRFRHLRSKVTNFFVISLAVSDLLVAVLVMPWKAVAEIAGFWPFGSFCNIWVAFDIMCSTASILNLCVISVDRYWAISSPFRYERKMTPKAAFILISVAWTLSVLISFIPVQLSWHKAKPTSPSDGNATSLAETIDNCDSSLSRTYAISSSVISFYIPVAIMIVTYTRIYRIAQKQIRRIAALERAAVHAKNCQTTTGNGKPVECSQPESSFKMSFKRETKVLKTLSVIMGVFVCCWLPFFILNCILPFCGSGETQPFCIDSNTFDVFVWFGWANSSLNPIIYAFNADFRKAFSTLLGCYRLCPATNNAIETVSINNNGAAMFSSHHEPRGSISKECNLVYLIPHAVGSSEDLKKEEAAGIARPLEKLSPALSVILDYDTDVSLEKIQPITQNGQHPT
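Kinetic fluorescence of a calcium dye serves as the read-out. D1-expressing Hek293 Trex cells, induced overnight at 30 C, are exposed to compound for 180 s before an EC80 dopamine addition, then read 180 s further.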
DRD3 agonist: agonists of human D3 dopamine receptor; D3R DiscoveRx beta-arrestin cells, luminescence, 90 min; max activation, %; hit rate 0.58% among 410,000; P35462; in the data active = max activation above about 30%; note: 0% is about no effect
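Agonist mode: compounds and dopamine controls were applied to plated cells for 90 min at 37 degrees C after an overnight attachment at 1500 cells/well. Luminescent read-out followed 30 - 60 minutes at room temperature with DiscoveRx detection reagent.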
DRD3 antagonist: blocks the human D3 dopamine receptor; D3R cells, DiscoveRx beta-arrestin luminescence, antagonist mode; active compounds read low; AID 652054; max response, negative = inhibition, %; hit rate 2.5% among 360,000; in the data active = max response below about -50%; inconclusive = no clear call, values can overlap the other calls; note: % is set by controls: 0 for no effect and ±100 for the full control effect
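Cells plated overnight at 1500 cells/well, then exposed to library compounds with dopamine controls for 90 minutes at 37 degrees C. DiscoveRx reagent added for 30–60 minutes at room temperature; luminescence read, quantitative HTS format.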
D1 ag: activates the human D1 dopamine receptor | HEK293 T-REx D1 cells, calcium flux, agonist mode | activation, % at 2 µM | hit rate 1% among 360,000; in the data active = activation above about 30%; note: 0% is about no effect
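Agonism was scored from calcium flux recorded over 180 s (1 read/s) after pintool compound addition, following a 10-cycle baseline. Cells were inducible force-coupled HEK293 TREx D1, plated overnight at 30 C and loaded with no-wash calcium dye.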
BCR signal inh: inhibitors of chronic active B-cell receptor signaling | ABC-DLBCL IkBa-CBG/CBR reporter, luminescence ratio, 4 h | Potency, µM (highest dose often 46.1 µM), without a hit: at the top dose activity change, negative = inhibition, usual class: inhibitors | hit rate 0.05% among 340,000 | AID 493014; active = well fitted inhibition curve with a large enough effect in the signal ratio, with a control signal flat, not every such curve was filed as active; inconclusive = small, poorly fitted or top-dose-only effect, or effect the other way, or a change in a side signal; the % refers to the signal ratio;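 note: potency is the fitted concentration of half-maximal effect; plate controls were basal doxycycline-induced cells for no effect and cells given 10 µM MG132 for full effect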
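Concentration-response series (up to 46 uM) were applied to TMD8 dual-reporter cells for 4 h at 37C with doxycycline. Green/red ratio, after filter-overlap correction, defined %Activity; red signal alone was normalised to basal cells and zero luminescence.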
D1 PAM: human D1 dopamine receptor positive modulation; HEK293 TREx D1 cells, calcium flux, dopamine EC20 potentiation; potentiation, % at 10 µM; hit rate 0.036% among 360,000; in the data active = potentiation above about 30%; note: 0% is about no effect
Starred values were filed as active, the others as inactive; u = inconclusive; x = not tested or not shown.

SMILES | D1 antag | DRD3 agonist | DRD3 antagonist | D1 ag | BCR signal inh | D1 PAM
C#CCOCCOCCOCCNc1nc(N2CCN(C(=O)CCCCCCCCCCNC(=O)[C@H](CCCCN)n3cc(C)nn3)CC2)nc(N2CCN(C(=O)CCCCCCCCCCNC(=O)[C@H](CCCCN)n3cc(CCCC(=O)O)nn3)CC2)n1 | 14 | 6 | 26 | 30* | -2% | -3
CCOc1ccccc1Nc1sc(C(=O)c2ccc(Cl)cc2)c(N)c1S(=O)(=O)c1ccccc1 | -21 | 10 | x | 3 | u | 0
COc1cc(C(C)=O)ccc1OCCCN1CCC(Cc2ccccc2)CC1 | 3 | -21 | -90* | 6 | 3% | -6
CC(=O)c1ccc(N2CCN(C(=O)c3cc4ccc5cccnc5c4[nH]3)CC2)cc1 | 8 | -4 | x | 5 | x | -6
CC(C)NC(=O)C1Cc2c(-c3ccc4c(c3)OCO4)ccnc2O1 (stereo unspecified) | x | -7 | -19 | x | x | x
COc1cccc(NC(=S)N(CCCN2CCOCC2)C(C)c2cc3cccc(OC)c3o2)c1 (stereo unspecified) | -68* | -15 | -12 | 14 | -1% | -12
CN(C)c1ccc(-c2cc[nH]c(=O)c2N)cc1 | 12 | x | x | 0 | x | 5
COc1cccc(/C=C(\C#N)c2nc3ccccc3c(=O)[nH]2)c1OC | 11 | 7 | x | 5 | x | 0
CCN1C(=O)[C@H]2[C@@H](c3ccc(-c4ccc(C(C)=O)cc4)cc3)N[C@@](Cc3ccccc3)(C(=O)OC)[C@H]2C1=O | -4 | -4 | -13 | 2 | 0% | -4
Cc1ccc(-n2ncc3c2CC(C)(C)CC3NC(=O)c2ccccn2)cc1 (stereo unspecified) | -76* | 3 | 8 | 1 | -4% | -3
COc1ccc(C(=O)Nc2ccc3nc4c(c(Nc5ccccc5OC)c3c2)CCCC4)c(OC)c1 | -13 | -7 | x | -1 | x | -1
CCOc1cc(NC(C)=O)ccc1C(=O)OC | x | 10 | x | x | x | x
O=c1oc2cc([N+](=O)[O-])ccc2nc1/C=C(\O)c1cccc(Br)c1 | 1 | 15 | -56* | 2 | 6% | -1
Cc1ccc(-c2cc(-c3ccccc3)c(C#N)c(SCC(O)CS(=O)(=O)Cc3ccccc3)n2)cc1 (stereo unspecified) | -39* | -3 | x | 11 | x | 1
CCOc1ccc(-c2cc(C(=O)NCCc3ccc(C)cc3)c3ccccc3n2)cc1 | 0 | 7 | x | -1 | 15% | 3
O=C(c1ccc2c3c(cccc13)CC2)C1CCCN(Cc2ccncc2)C1 (stereo unspecified) | -1 | -16 | -53* | 2 | u | -11
CCN1/C(=C\C(=S)Nc2ccccc2)Sc2ccccc21 | -4 | 2 | -14 | 7 | u | -2
O=C(Nc1ccccc1)NC1CS(=O)(=O)CC1O (stereo unspecified) | -41* | -6 | 35 | 2 | 3% | -9
CCC(C)C(=O)Nc1nc(C)c(-c2csc(Nc3cc(Cl)ccc3OC)n2)s1 (stereo unspecified) | 0 | 48* | 2 | 3 | u | -4
CCN(C(=O)CCc1ccccc1)C1CCCCC1 | 4 | -3 | 6 | 2 | 6% | 0
COc1cccc(-n2cc(C(=O)NCCc3cccc(C)c3)c3ccccc3c2=O)c1 | 3 | 5 | x | -1 | x | -3
O=C(c1cc(C2CCCCN2C(=O)CCCc2ccccc2)on1)N1CCOCC1 (stereo unspecified) | x | -7 | -51* | x | x | x
Cc1c(Cl)sn(-c2ccc(Cl)cc2)c1=O | -22 | -2 | -52* | 6 | u | -8
O=C1NC[C@H](c2ccccc2)OC(=O)[C@@H](Cc2ccc(F)cc2)CC/C=C/C[C@@H]1CC(=O)N(CCO)Cc1ccccc1 | x | -27 | -70* | x | x | x
Cc1c(C(=O)c2ccc(F)cc2)c2ccccn2c1CCc1ccccn1 | -54* | 0 | 11 | 1 | 0% | -13
Fc1ccc(CN2CCN(c3ncccn3)CC2)cc1 | -1 | 51* | -17 | 2 | 1% | -4
CC1Cc2cc(-c3csc(NC(=O)Cc4cccs4)n3)ccc2N1S(C)(=O)=O (stereo unspecified) | -42* | 5 | 42 | 8 | -12% | -5
Cc1ccc(-n2ncc(C(=O)NCCN3CCc4ccccc4C3)c2C2CCN(C(=O)OC(C)(C)C)CC2)cc1 | 9 | -27 | x | 6 | x | 5
O=C(O)c1cc(O)c2c(c1)[C@@H]([C@H]1c3cc(C(=O)O)cc(O)c3C(=O)c3c(O[C@@H]4O[C@H](CO)[C@@H](O)[C@H](O)[C@H]4O)cccc31)c1cccc(OC3O[C@H](CO)[C@@H](O)[C@H](O)[C@H]3O)c1C2=O (stereo partly specified) | -17 | 0 | -56* | -2 | 0% | -2
